Screening results (PubChem)
The list is not random: actives were taken first. Their share in the collection is about 4.6%.
TRHR ag: qHTS for Small Molecule Agonists and Allosteric Enhancers of Human TRH Receptor: Primary Screen for Agonists. Thyrotropin-releasing hormone receptor (Homo sapiens), P34981. TRHR cells, calcium flux fluo-8, FDSS agonist mode. activation, % at 2 µM. 0.18% of 360,000 active; also: 0% is about no effect
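In this calcium-flux screen, cells bearing human TRHR are dye-loaded with fluo-8, baselined for 10 cycles, then exposed to library compounds; positive kinetic calcium responses during the agonist phase mark hits, with TRH as control.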
D1 antagonist: Antagonist of Human D 1 Dopamine Receptor: qHTS; D(1A) dopamine receptor (Homo sapiens), P21728; HEK293 TREx D1 cells, calcium flux, dopamine EC80; hits give low values; activity change, negative = inhibition, % at 10 µM; 3.2% of 360,000 active; AID 504652, 2011; in the data active = activity change below about -30%; also: % is scaled to controls: 0 for no effect and ±100 for the full control effect
Target sequence (P21728 whole entry, looked up): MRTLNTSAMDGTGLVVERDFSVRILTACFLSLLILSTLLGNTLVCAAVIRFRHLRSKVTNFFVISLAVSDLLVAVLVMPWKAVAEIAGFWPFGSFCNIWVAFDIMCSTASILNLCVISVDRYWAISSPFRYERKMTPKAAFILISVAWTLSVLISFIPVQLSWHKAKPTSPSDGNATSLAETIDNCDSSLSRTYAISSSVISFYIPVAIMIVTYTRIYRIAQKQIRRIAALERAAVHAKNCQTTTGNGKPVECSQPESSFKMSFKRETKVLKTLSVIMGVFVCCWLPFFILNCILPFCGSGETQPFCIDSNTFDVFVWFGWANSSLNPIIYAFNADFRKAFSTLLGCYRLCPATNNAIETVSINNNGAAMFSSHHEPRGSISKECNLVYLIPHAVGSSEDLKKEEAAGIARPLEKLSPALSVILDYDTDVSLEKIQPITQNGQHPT
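After overnight tetracycline induction at 30 C, force-coupled D1 HEK293 cells took up a no-wash calcium dye at room temperature. Compounds were added and monitored 180 s, and the response to EC80 dopamine was then recorded.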
D1 potentiator: Potentiators of Human D1 Dopamine Receptor: qHTS | D(1A) dopamine receptor (Homo sapiens), P21728 | 0.036% of 360,000 active | potentiation, % at 10 µM | HEK293 TREx D1 cells, calcium flux, dopamine EC20 potentiation; in the data active = potentiation above about 30%; also: 0% is about no effect
D1 agonist: Allosteric Agonists of the Human D1 Dopamine Receptor: qHTS; HEK293 T-REx D1 cells, calcium flux, agonist mode; activation, % at 2 µM; 1% of 360,000 active; AID 504660, 2011; also: 0% is about no effect
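Tetracycline-induced HEK293 TREx D1 cells, force-coupled to calcium signalling, were dye-loaded with a no-wash calcium kit. Compound was pin-added after a 10 s baseline. Fluorescence was read kinetically at 1 cycle/s for 180 s, with calcium rises flagged as agonism.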
TRHR enhancer: qHTS for Small Molecule Agonists and Allosteric Enhancers of Human TRH Receptor: Primary Screen for Enhancers | AID 493056, 2011 | TRHR cells, fluo-8 calcium fluorescence, EC20 TRH enhancement | 0.66% of 360,000 active | Thyrotropin-releasing hormone receptor (Homo sapiens), P34981 | enhancement, % at 2 µM; in the data active = enhancement above about 30%; also: 0% is about no effect
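TRHR-expressing cells loaded with fluo-8 calcium dye were read kinetically (ex 480/em 530) during compound addition, then stimulated with an EC20 of TRH (10 nM final). Enhancement of the Gq-mediated intracellular calcium response was scored.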
* hit, by the source's call; / = not tested or not shown; ! = not confirmed by another sample. Rule as the data show it, unless noted: active = activation above about 30%; inactive = the rest.

SMILES	TRHR ag	D1 antagonist	D1 potentiator	D1 agonist	TRHR enhancer
O=C(C1CCCCC1)N1CCCn2c1nc1ccccc12	0	-45*	-1	7	3
CCc1nc(-c2cc(S(=O)(=O)N3CCN(c4ccccc4F)CC3)ccc2OC)no1	0	5	-5	7	-3
Cc1ccc(C(=O)NCC(=O)OCC(=O)c2ccc(C)c([N+](=O)[O-])c2)cc1	-2	-46*	-24	1	-6
COc1ccc(Nc2c3c(nc4ccccc24)CCC3)cc1	1	-26	-11	8	4
Cc1ccc(C(C)n2cc(C(=O)NCc3ccccn3)nn2)cc1 (configuration not stated)	4	15	-6	33*	0
NS(=O)(=O)c1ccc(CCNCc2cc(Br)ccc2OCc2ccccc2)cc1	0	-34*	-1	34*	-3
O=[N+]([O-])c1ccc(N2CCSCC2)cc1	-1	-38*	-5	2	-5
CCOC(=O)COc1ccc(/C=C2/C(=O)NN(c3ccc(F)cc3)C2=O)cc1OC	0	53	9	0	38*
COc1ccc(N2CCN(c3ncccc3-c3nc(-c4ccccc4C)no3)CC2)cc1	0	-31*	-1	5	-4
Cc1oc(-c2cccc(Cl)c2)nc1CN1CCC(C(=O)NCc2ccco2)CC1	0	-4	-8	12	-3
O=C(c1ccccc1)N1CCC(CC2CC(c3cccc(Br)c3)=NO2)(C(=O)NCC2CCCCC2)CC1 (configuration not stated)	-1	-53*	-9	2	-5
COc1ccc(C(=O)Oc2cc(-c3ccc(OC)c(OC)c3)cc(=O)c3c(C)oc(C)c23)cc1	1	3	-2	1	6
CC(C)CNC(=O)CN1C(=O)NC2(CCCc3ccccc32)C1=O (configuration not stated)	-1	-16	-6	3	31*
COc1ccccc1C(=O)Nc1ccc(S(=O)(=O)NC2=NCCCCC2)cc1	0	-58*	-12	3	1
COc1cc(NC(=O)CSc2nc3ncccc3o2)cc(OC)c1	0	-9	-5	0	-5
Cc1ccc(OCc2nc(-c3ccc(C(=O)N4CCN(c5cccc(C(F)(F)F)c5)CC4)cc3)oc2C)cc1	1	17	-4	7	-5
COc1ccccc1C(=O)Nc1c(C(=O)N(CCN(C)C)Cc2ccco2)oc2ccccc12	2	-38*!	-14	46*!	0
CCc1cccc(NC(=O)Cn2c(=O)n(Cc3ccccc3)c(=O)c3c2c2cc(OC)ccc2n3C)c1	0	-12	-1	-1	0
Cc1ccc(Oc2ncccc2C(=O)NCC(=O)O)cc1	1	-88*	-13	3	5
O=c1[nH]c(SCCOc2ccccc2F)nc2ccccc12	1	-24	-8	0	-1
O=C(CC1CCCCC1)OCn1nnc2ccccc2c1=O	0	-16	-1	2	2
COc1cccc(CNS(=O)(=O)c2cc3c4c(c2)CCC(=O)N4CCC3)c1	-1	-8	0	11	11
O=C(NCc1ccc(F)cc1)c1ccc(Nc2nc3ccccc3n3nnnc23)cc1	1	-30*	-1	1	9
COCC(C)n1c(C)cc(C(=O)COC(=O)c2n[nH]c3ccccc23)c1C (configuration not stated)	1	-48*	-5	4	1
Cc1cccc(C)c1-n1cccc1/C=C1/C(=N)N2C(=NC1=O)SN=C2S(C)(=O)=O	1	-66*	-15	4	-17
SMILES	TRHR ag	D1 antagonist	D1 potentiator	D1 agonist	TRHR enhancer
COc1ccc(OC)c2sc(N3CCN(C(=O)c4ccc5c(c4)CCCC5)CC3)nc12	0	/	4	-5	-4
O=C(CC(=O)N/N=C/c1ccc(Cl)cc1Cl)NCc1ccccc1	0	0	2	2	0
COc1cccc(OCc2cc(C(=O)N(C)Cc3nc4ccccc4[nH]3)no2)c1	0	6	5	3	-7
Cn1c(=O)oc2cc(S(=O)(=O)NC(Cc3ccccc3)C(=O)Nc3ccc(F)c(Cl)c3)ccc21 (configuration not stated)	2	-2	-2	7	-4
CC(=O)N1CCc2nc3sc(C(=O)Nc4ccc(Cl)cc4F)c(N)c3c(C(F)(F)F)c2C1	2	3	-4	3	28
Cc1ccc(NS(=O)(=O)c2cc(C(=O)N3CCN(C)CC3)ccc2C)cc1	0	-34*	-4	-1	0
Cc1noc(C)c1CSCC(=O)N(C)CC(=O)Nc1ccccc1Br	0	-47*	-3	4	-5
Cc1nc(SCC(=O)c2ccc(F)cc2)c([N+](=O)[O-])[nH]1	0	-3	1	1	-1
COc1cc(NC(=O)Nc2ccccc2OC)c(OC)cc1NC(=O)CN1CCCCC1	-1	-32*	-12	1	4
O=S(=O)(c1ccc(Cl)cc1)c1nc(-c2cccs2)oc1SCc1ccccc1F	1	-3	0	4	-4
C/C(=N/NC(=O)c1ccc(C)s1)c1cccnc1	-1	-7	-4	3	7
COCCOc1cc(NC(=O)CS(=O)CC(=O)N(C)C)c(Cl)cc1Cl (configuration not stated)	0	17	1	3	-5
O=C(CCC(=O)OCC(=O)c1ccccc1)Nc1cccc(Cl)c1	-1	-2	-6	6	9
Cc1ccc(S(=O)(=O)Nc2cccc(-c3ccc(N4CCCC4)nn3)c2)c(C)c1	0	7	1	11	2
COc1ccccc1OCCSc1nc2ccccc2c(=O)[nH]1	1	-41*	-10	0	10
Cc1ccc(O)c(NC(=O)c2cc(-c3ccccc3O)no2)c1	0	-31*	7	15	-7
CC1CCCCN1CCNC(=O)C1CCN(S(=O)(=O)c2cccc3cccnc23)CC1 (configuration not stated)	0	1	0	-1	31*
O=C(CNCCc1ccc(Cl)cc1)Nc1ccc(C(=O)N2CCCCC2)cc1	1	-16	-11	34*	-2
